DT40 TDP1 no CPT = qHTS for Inhibitors of human tyrosyl-DNA phosphodiesterase 1 (TDP1): qHTS in cells in absence of CPT | 15% of 420,000 active | AID 686978, 2013 | Potency, µM (titrated, usually from 46.2 µM), most hits filed as inhibitors | DT40 Tdp1-/- hTDP1 cells, no CPT, ATP luminescence, 48 h; note: nearly all actives have a fitted effect of over 55% in size
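Camptothecin absent (DMSO only). Human TDP1-complemented DT40 knockout cells, 400 cells/well, 37 °C for minimum 48 hr; ATP measured via CellTiter-Glo, 30 min dark incubation, luminescence.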
Chronic BCR inh = blocks chronic active B-cell receptor signaling; 0.05% of 340,000 active; AID 493014; Potency, µM (top dose mostly 46.1 µM), actives largely listed as inhibitors; ABC-DLBCL IkBa-CBG/CBR reporter, luminescence ratio, 4 h; active = well fitted inhibition curve with a large enough effect in the signal ratio, with a control signal flat, not every such curve was filed as active; inconclusive = small, poorly fitted or top-dose-only effect, or effect the other way, or a change in a side signal; the % refers to the signal ratio
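TMD8 ABC-DLBCL cells carrying doxycycline-inducible green luciferase fused to IkappaBalpha plus unfused red luciferase were exposed to compounds (up to 46 uM) for 4 hrs at 37C. Activity came from the overlap-corrected green/red luminescence ratio.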
SW480 rereplic = inducers of DNA re-replication in SW480 colon cancer cells | SW480 DNA re-replication, Hoechst DNA content imaging, 48 h | Potency, µM (series often up to 46.1 µM), most hits filed as activators | 1.8% of 340,000 active | AID 624297; note: nearly all actives have a fitted effect of over 55% in size
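250 cells/well; 23 nL cpd via pin tool; 48 hr, 37 C, 5% CO2; Hoechst 40 min; imager read of total nuclear intensity, ex 405/em 500-530 nm.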
MCF10A rerep = DNA re-replication induction in MCF 10a cells. MCF 10A DNA re-replication, Hoechst nuclear intensity, 48 h. Potency, µM (series often up to 46.1 µM), most hits filed as activators. 2.9% of 350,000 active; note: nearly all actives have a fitted effect of over 50% in size
TDP1 cell CPT = growth inhibition of DT40 Tdp1-/-;hTDP1 cells with camptothecin (screen for TDP1 inhibitors). 12% of 420,000 active. Potency, µM (highest dose often 46.2 µM), hits mostly inhibitors. chicken DT40 Tdp1-/-;hTDP1 cells + 20 nM CPT, ATP luminescence, 48 h. AID 686979; note: nearly all actives have a fitted effect of over 55% in size
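Chicken DT40 Tdp1-/- cells complemented with human TDP1, 400 cells/well, exposed to compounds plus 20 nM camptothecin for at least 48 h at 37 C; viability read as ATP content by CellTiter-Glo luminescence.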
IL1B secr inh = blocks inflammasome-driven IL-1 beta release. THP-1 LPS/ATP IL-1B secretion, AlphaLISA, 16 h; active compounds read low. activity change, % at 57.5 µM. 4.7% of 360,000 active; in the data active = activity change below about -50%; inconclusive = mostly about -30% to -49%
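THP-1 cells pretreated 1 hr with compounds (up to 57.5 uM final), then stimulated with LPS (250 ng/mL final) plus ATP (1.25 mM final); secreted IL-1B measured by AlphaLISA after 16 hr, decreased signal indicating inhibition.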
Numbers stand for hits; 0 = inactive; ? = inconclusive; - = no result given; ! = repeats disagree; [ ] = remark or other dose. A selection: hits, their analogues and other compounds. The true share with any hit is near 19%. Unless noted, calls come from the whole dose curve; as a rule, active = well fitted curve in the direction sought with a large enough effect; inconclusive = small, poorly fitted or top-dose-only effect, or another doubt; inactive = no such curve, though single readings can be large; an effect the other way counts as inactive or inconclusive.

SMILES	DT40 TDP1 no CPT	Chronic BCR inh	SW480 rereplic	MCF10A rerep	TDP1 cell CPT	IL1B secr inh
Fc1ccc(/C=N/NC(=S)NCCc2ccccc2)cc1F	?	?	0	0	?	0
CCCCNC(=S)NNC(=O)c1cc(C2CC2)nc2ccccc12	3.66µM	0	0	0	?	0
O=C(Nc1nnc(CSCc2ccc(F)cc2)s1)c1ccc([N+](=O)[O-])cc1	0	0	0	0	0	0
NC(=O)C1(N2CCCCC2)CCN(C2CC(=O)N(Cc3cccs3)C2=O)CC1 (centres undefined)	0	?	0	0	0	0
CCN(CC)C(=O)c1ccccc1NC(=O)CN1C(=O)c2ccccc2S1(=O)=O	0	0	0	0	0	0
COc1ccccc1CNC(=O)Cc1c(C)c2c(cc(C)c3c(C)coc32)oc1=O	0	-	-	-	0	-
C[C@@H]1CN(Cc2ccc3c(c2)CN(Cc2cccc4cccnc24)CCO3)C[C@H](C)O1	?	-	-	-	0[9.04 µM]	-
O=C(Nc1ccc(Br)cc1Cl)c1ccc(OCC2CCCO2)cc1 (centres undefined)	?	0	0	?	?	-81.2
CCC(Sc1nc2cc3c(cc2c(=O)n1CCCC(=O)NCc1ccc(OC)cc1)OCO3)C(=O)NCCCOC (centres undefined)	?	0	-	-	0	-
Cc1cccc(Nc2nc(-c3cccs3)cs2)n1	23.1µM	?	0[9.22 µM]	0	?	0
CC(=O)c1c(NCCc2ccccc2)nc(=S)n(-c2ccccc2)c1C	18µM	?	0	?	21µM	-101
CC(OC(=O)/C=C/c1ccc2ccccc2n1)C(=O)NCc1ccccc1 (centres undefined)	?	?	?	0	?	-75
COC(=O)C1CCN(C(=O)COC(=O)c2ccc3[nH]c4c(c3c2)CCCC4)CC1	10µM	0	0	0	13µM	0
COc1ccc2nc(Nc3nc(CSc4nnnn4-c4ccccc4)cc(=O)[nH]3)nc(C)c2c1	?	0	0	0	?	0
COC(=O)c1c(NC(=O)C2c3ccccc3Oc3ccccc32)sc(C)c1C	?	0	0	?	23µM	0
COc1ccc(C(=O)N2CCN(c3nc4cc(C)cc(C)c4cc3C#N)CC2)cc1	18µM	-	-	-	?	0
COC(=O)[C@@]12C[C@@H](CC(=O)NCc3cccc4ccccc34)C(=O)N(Cc3cccc4ccccc34)C1=CCC(C)(C)C2	?	-	-	-	18.4µM	0
CC(C)(C)C(=O)OCC1OC(n2cnc(C(N)=O)n2)C(O)C1O (centres undefined)	?	0	0	0	16µM	0
COc1ccc(NC(=O)CSc2ccc3nc(-c4ccccc4)cn3n2)c(OC)c1	9.2µM	-	-	-	11.6µM	-
CC1Sc2ccc(C(=O)N(CCc3ccccc3)Cc3ccccc3)cc2NC1=O (centres undefined)	?	-	-	-	21µM	0
CCOc1ccccc1NC1=C(OC)C(=O)C(Nc2ccccc2OCC)=C(OC)C1=O	?	-	0	0	0	0
Cc1ccc(NC(=O)c2cc(-c3ccccc3)nn2-c2ccccc2)cc1	21µM	0	0	21µM	?	?
Cc1ccsc1C(=O)N1CCCC(C(=O)c2cc(F)ccc2F)C1 (centres undefined)	23.1µM	?	0	0	?	0
CCN(CC)S(=O)(=O)c1cc(C(=O)Nc2nncs2)c(Cl)cc1Cl	0	0	?	?	0	-84
Cc1ccc2c(=O)cc(C(=O)Nc3c(C(=O)Nc4cccc(Cl)c4)oc4ccccc34)oc2c1	0	-	-	-	0	-
SMILES	DT40 TDP1 no CPT	Chronic BCR inh	SW480 rereplic	MCF10A rerep	TDP1 cell CPT	IL1B secr inh
CC(C)C[C@@H](CN1CCC[C@H]1CN1C(=O)C(=O)NC[C@@H]1Cc1ccccc1)N1C[C@H](Cc2ccccc2)N(CC2CCCCC2)C(=O)C1=O	?	-	-	-	?	0
Cc1cc(-c2ccc(S(=O)(=O)Nc3ccc(Cl)cc3)cc2)on1	18µM	?	-	-	16µM	-
O=c1c2ccccc2nc(SCc2nc3ccccc3s2)n1Cc1ccco1	18µM	0	0	?	13µM	0
C=CCN1C(C(=O)c2ccccc2)=C(OC(=O)COc2ccccc2)c2ccccc2S1(=O)=O	?	0	?	?	?	0
CCN(CC)CCCN=Cc1c(-c2ccccc2)[nH]n(-c2nc3ccccc3s2)c1=O	?	?	0	0	0	0
Cc1ccc(NC(=O)c2cc(-c3ccccc3)nn2-c2ccccc2)c(Br)c1	?	0	0	?	15µM	0
COCC1CCCCN1C(=O)C1CCN(c2nc(-c3ccccc3)nc3c2CCC3)CC1 (centres undefined)	14.6µM	?	0	0	18.4µM	0
CCOc1ccc(CCN2C(=O)C(=O)N([C@@H](CC(C)C)CN3CCC[C@@H]3CN3C(=O)C(=O)NC[C@@H]3Cc3ccccc3)C[C@@H]2Cc2ccc(O)cc2)cc1	?	-	0	?	?	-52
COc1ccc2[nH]cc(CCNc3ncnc4ccc(-c5cccc(C#N)c5)cc34)c2c1	?	-	-	-	20.6µM	-
Cc1ccc(C(=O)NNC(=O)c2ccncc2)cc1[N+](=O)[O-]	0	?	0	0	0	0
CC(=O)N1N=C(c2ccc3ccccc3c2)OC1(C)C	?	?	0	?	18µM	0
O=C(CN(c1ccc(F)cc1)S(=O)(=O)c1ccccc1)NCCSC1CCCCC1	?	0	0	0	?	-58.9
CC1CCC2C(=O)N(c3ccc(C(=O)Oc4cccc5cccnc45)cc3)C(=O)C2C1 (centres undefined)	0.65µM	?	0	?	0.73µM	-86
CCN1C(=O)[C@H]2[C@@H](c3ccc(-c4cccc(Cl)c4)c(OC)c3)N3CCCC[C@@]3(C(=O)OC)[C@H]2C1=O	23µM	0	0	0	?	-62
COc1ccc(CCNC(=O)c2noc(C)c2[N+](=O)[O-])cc1OC	0	0	0	0	0	0
CCOc1ccc(CC(=O)NC2CC(=O)N(c3ccc(C)c(C)c3)C2)cc1 (centres undefined)	?	0	-	-	0	-
CC(I)CCC(C)[n+]1cccc(I)c1 (centres undefined)	0	-	-	-	0	-
CC1Cc2ccccc2N1C(=O)CSc1ncccc1C(=O)O (centres undefined)	0	0	0	0	0	0
CC(=O)c1c(C)[nH]c(C(=O)CSc2nnc(NC3CC3)s2)c1C	15µM	0	0	0	?	0
Cc1ccc(NC(=S)N2CCCCC2CO)cc1C (centres undefined)	0	0	0	0	0	0
COc1ccccc1-n1cnnc1SCC(=O)c1cc(C)n(Cc2cccs2)c1C	?	0	0	0	?	0
Cc1sc2ncn(CC(=O)N3CCN(c4ccccc4)CC3)c(=O)c2c1S(=O)(=O)N1CCC(C)CC1	23µM	-	-	-	?	-
